Our source for the growth inhibition values is PubChem BioAssay (NCI).

Assay [1] in a line: NCI Yeast Anticancer Drug Screen. Data for the rad50 strain (AID 155).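 Also: 0% = growth of vehicle-only cultures of the same strain.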 The conditions noted are these: S. cerevisiae rad50 strain growth inhibition; at 50.0 µM; stronger effect = higher value. Summed up:
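DNA repair mutant yeast, compound exposure, growth read-out; inhibition is taken relative to vehicle.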

The nature of assay [2]: NCI Yeast Anticancer Drug Screen. Data for the mec2-1 strain (AID 157). The following applies: S. cerevisiae mec2-1 strain, at 50.0 µM, stronger effect = higher value. The gist of the method:
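Yeast mec2-1 mutant treated with compound. Readout: growth inhibition vs vehicle controls.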

A short description of assay [3]: NCI Yeast Anticancer Drug Screen. Data for the sgs1 mgt1 strain (AID 161).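 Also: 0% = growth of cultures given vehicle only.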 The following applies: S. cerevisiae sgs1 mgt1 strain, at 50.0 µM, stronger effect = higher value. Summed up:
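Mutant yeast exposed to compound; growth scored against vehicle-only wells.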

A short description of assay [4]: NCI Yeast Anticancer Drug Screen. Data for the cln2 rad14 strain (AID 165).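 Also: 0% = growth equal to vehicle treated cultures.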 The following applies: S. cerevisiae cln2 rad14 strain, at 50.0 µM, stronger effect = higher value. The gist of the method:
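cln2 rad14 yeast strain; compound exposure; growth inhibition read vs vehicle controls.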

Assay [5] in a line: NCI Yeast Anticancer Drug Screen. Data for the mlh1 rad18 strain (AID 175). The conditions noted are these: S. cerevisiae mlh1 rad18 strain growth inhibition; at 50.0 µM; stronger effect = higher value. The gist of the method:
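Yeast w/ defined DNA-repair lesions; compound exposure; growth vs vehicle controls → % inhibition.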

A short description of assay [6]: NCI Yeast Anticancer Drug Screen. Data for the bub3 strain (AID 167). The conditions noted are these: S. cerevisiae bub3 mutant strain, at 50.0 µM, stronger effect = higher value. Summed up:
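In this screen, a yeast mutant lacking normal mitotic checkpoint function is challenged with compound. Relative growth versus vehicle gives the inhibition value.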

Structures are written as SMILES. The panel holds about 79,000 compounds, 15% with a hit somewhere; the sample as a whole holds those more often. A number with no mark means an inactive call. Calls of active or inactive are those of the source. Rule as the data show it: active = growth inhibition above about 70%; inactive = the rest.

For `CC(NC(=O)c1ccccc1)c1ccc[nH]1` (stereo unspecified), the growth inhibition is 8.75% in assay [1]; -9.2% in assay [2]; 0.05% in assay [3]; -15.2% in assay [4]; -0.15% in assay [5].

As to `CS(=O)(=O)c1ccc(C=O)cc1`, the growth inhibition in assay [1] is 12.8%; in assay [2], 6%; in assay [3], 2.25%; in assay [4] it was -3.8%; in assay [5], 8.3%.

Take `Oc1ccc(Cl)cc1/C=N/NC(=S)Nc1cccc2cccnc12`: the growth inhibition was 24.1% in assay [1]; 12.6% in assay [2]; 10.7% in assay [3]; 20.6% in assay [4]; 15.7% in assay [5].

On to `COc1ccc(/C(O)=C/c2nc3cccc([N+](=O)[O-])c3[nH]c2=O)cc1`, for which the growth inhibition in assay [1] was 20.2%; in assay [2] it was -14.8%; in assay [3] it was 2.3%; in assay [4], -14.1%; in assay [6], -35.4%; in assay [5] it was 17.7%.

Take `CC1=CC(O/C=C2\C(=O)OC3C=CCC23)OC1=O` (stereo unspecified): the growth inhibition in assay [1] is -1.6%; in assay [2], -32%; in assay [3] it was 17.4%; in assay [4], 4.05%; in assay [5] it was 0.55%.

Regarding `CCCCN=C=NCCC[N+](C)(C)C`, the growth inhibition is 0.4% in assay [1]; 7.2% in assay [2]; 0.9% in assay [3]; 10% in assay [4]; 8.2% in assay [5].

With `CCCCNC(=O)Nc1cccc(C)c1C`, the growth inhibition is -4.2% in assay [1]; -7.9% in assay [2]; 0.75% in assay [3]; -25.8% in assay [4]; 6.35% in assay [5].

Consider `CCOC(=O)C(=O)C(C(=O)OCC)C(C)C(=O)OCC` (stereo unspecified), for which the growth inhibition is 1.9% in assay [1]; -8.3% in assay [2]; 8.2% in assay [3]; -41.1% in assay [4]; -11.2% in assay [5].

Regarding `C=C1SC(=Nc2c(C)cccc2Cl)N(C(=O)c2sc3ccccc3c2Cl)C12CCCCC2`, the growth inhibition was 8.05% in assay [1]; -16% in assay [2]; 2.3% in assay [3]; 5.6% in assay [4]; 8.75% in assay [5].

With `CCSCCC(C)(N)C(=O)O` (stereo unspecified), the growth inhibition in assay [1] is -7.35%; in assay [2], -8.85%; in assay [3] it was -12.3%; in assay [4], -38.7%; in assay [5], -3.7%.

Regarding `CCOC1OC(C2COC(=S)O2)C(O)C1O` (stereo unspecified), the growth inhibition was 9.35% in assay [1]; -2.15% in assay [2]; 7.85% in assay [3]; -4.1% in assay [4]; 13.6% in assay [5].

Consider `Cc1ccccc1C(C#N)/C(=N/NC(N)=S)C(=O)Nc1c(C)cccc1C` (stereo unspecified), for which the growth inhibition in assay [1] is -36.5%; in assay [2] it was -27.7%; in assay [3] it was 2.5%; in assay [4], -12.4%; in assay [5], -31.1%.

Regarding `O=C1NC(=S)N/C1=C/c1ccc2c(c1)CCC2`, the growth inhibition in assay [1] was 13.9%; in assay [2], -20.2%; in assay [3], 20.6%; in assay [4], 12.4%; in assay [5], 12.7%.

As to `CCNCC(=O)Nc1ccc2c(c1)C(=O)c1ccc(NC(=O)CNCC)cc1C2=O`, the growth inhibition in assay [1] is 20.9%; in assay [2], 28.5%; in assay [3], 29.2%; in assay [4], -4.55%; in assay [5], 50.8%.

For `O=C(c1ccc(Cl)c(Cl)c1)N1CCCCC1`, the growth inhibition in assay [1] is -1.25%; in assay [2], -7%; in assay [3], 13.8%; in assay [4] it was -48.5%; in assay [5], -6.25%.

Take `O=C(Nc1ccc(Cl)c(Cl)c1)OCC1CC2C=CC1C2` (stereo unspecified): the growth inhibition is 95.2% (active) in assay [1]; 97.8% (active) in assay [2]; 97.3% (active) in assay [3]; 94.8% (active) in assay [4]; 95% (active) in assay [5].

For `Cc1cccc(NC(=O)COc2c(C)cc(Cl)cc2Cl)c1`, the growth inhibition was 23.8% in assay [1]; 15.5% in assay [2]; 38.2% in assay [3]; 38% in assay [6]; 14.8% in assay [5].

Regarding `CC(=N/NC(=S)NCCN1CCCC1)/C(C)=N\NC(=S)NCCN1CCCC1`, the growth inhibition was 50.6% in assay [1]; 4.95% in assay [2]; 47.6% in assay [3]; 12.7% in assay [6]; 35.1% in assay [5].

Consider `COC(=O)c1nc(N)nc(C(=O)OC)c1C(=O)C(C)(C)C`, for which the growth inhibition is -11.1% in assay [1]; -10.8% in assay [2]; -25.9% in assay [3]; -41.6% in assay [6]; -28.8% in assay [5].

For `CCCCCCCCCCCCOC(=O)NCCCl`, the growth inhibition in assay [1] was -53%; in assay [2] it was -106%; in assay [3], -57%; in assay [6] it was -27.6%; in assay [5], -60.1%.

Consider `Cn1c(=O)c2[nH]c(SCC(=O)O)nc2n(C)c1=O`, for which the growth inhibition in assay [1] is 7.45%; in assay [2], 0.95%; in assay [3] it was 3.35%; in assay [6], 7.6%; in assay [5] it was -3.65%.

Regarding `CCOC(=O)CC(=O)C(=O)OCC`, the growth inhibition in assay [1] was 2.05%; in assay [2], -4.75%; in assay [3], -4.8%; in assay [6], -18%; in assay [5], -27.2%.

For `COc1ccc(C2=C(Cl)c3cc(OC)c(OC)cc3C2=O)cc1OC`, the growth inhibition is 0.75% in assay [1]; -7.1% in assay [2]; -7.05% in assay [3]; -9.85% in assay [6]; 2.4% in assay [5].

As for `O=C(Nc1ccccc1)OC1C=CC2CCC1C2` (stereo unspecified), the growth inhibition is 7.75% in assay [1]; 3.35% in assay [2]; 38.6% in assay [3]; 17.8% in assay [6]; 58.3% in assay [5].
